Test [1] is described as follows: NCI Yeast Anticancer Drug Screen. Data for the rad50 strain (AID 155).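 Also: 0% = growth of vehicle-only cultures of the same strain.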 Particulars: S. cerevisiae rad50 strain growth inhibition; at 50.0 µM; active compounds read high. In short, it runs like this: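 Genetically altered yeast (DNA repair pathway); compound treatment; growth inhibition vs vehicle ctrl.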
Test [2] is described as follows: NCI Yeast Anticancer Drug Screen. Data for the mec2-1 strain (AID 157). The settings on record: S. cerevisiae mec2-1 strain, at 50.0 µM, active compounds read high. The essentials:
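Using mec2-1 yeast: add compound, measure growth, express inhibition versus vehicle-treated cultures.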

The nature of test [3]: NCI Yeast Anticancer Drug Screen. Data for the sgs1 mgt1 strain (AID 161).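 Also: 0% = growth of cultures given vehicle only.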 Particulars: S. cerevisiae sgs1 mgt1 strain, at 50.0 µM, active compounds read high. In short, it runs like this:
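This yeast growth screen uses a strain with defined DNA-repair lesions; compound-treated growth is compared with vehicle-treated growth.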

Test [4] can be described thus: NCI Yeast Anticancer Drug Screen. Data for the cln2 rad14 strain (AID 165).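 Also: 0% = growth equal to vehicle treated cultures.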 Particulars: S. cerevisiae cln2 rad14 strain, at 50.0 µM, active compounds read high. The essentials:
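Yeast strain cln2 rad14, bearing defects in cell cycle control and DNA repair, serves as the test system; values reflect growth inhibition compared with vehicle.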

Test [5] in a line: NCI Yeast Anticancer Drug Screen. Data for the bub3 strain (AID 167). Particulars: S. cerevisiae bub3 mutant strain, at 50.0 µM, active compounds read high. In short, it runs like this: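 Yeast carrying a defined mutation is treated with each compound, and growth is compared with that of vehicle-exposed cells to give inhibition.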
Test [6] can be described thus: NCI Yeast Anticancer Drug Screen. Data for the mlh1 rad18 strain (AID 175). The settings on record: S. cerevisiae mlh1 rad18 strain growth inhibition; at 50.0 µM; active compounds read high. The essentials: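 Steps: expose repair-defective yeast to compound; measure growth; express inhibition against vehicle-treated controls.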

This is part of a sample that, as a whole, favours compounds with a hit. Of some 79,000 tested, about 15% had one in any assay. Unmarked numbers belong to inactive results. The source made the active and inactive calls. Rule as the data show it: active = growth inhibition above about 70%; inactive = the rest.

With `C[C@H]1CC[C@@H](C(C)(C)O)CC2=C1CC[C@@H]2C`, the growth inhibition in test [1] is -0.2%; in test [2], -44.4%; in test [3], -13.2%; in test [4] it was 0.15%; in test [5], -10.6%; in test [6], -26.4%.

For `CC(C)CCCC(C)C1CCC2C3CC=C4CC(OP(=O)(O)OC5CCC6(C)C(=CCC7C6CCC6(C)C(C(C)CCCC(C)C)CCC76)C5)CCC4(C)C3CCC12C` (stereo not given), the growth inhibition in test [1] is -7.55%; in test [2], -23.8%; in test [3] it was -3.65%; in test [4], 7.8%; in test [5] it was -7.6%; in test [6], -5.5%.

Turning to `CC1OC(=O)C(O)=C1O` (stereo not given), the growth inhibition in test [1] is -5.15%; in test [2], -10.6%; in test [3] it was -5.75%; in test [4], 8.75%; in test [5], 8.85%; in test [6] it was -20.6%.

Take `CCOC(=O)C1CCCCN1C(=O)OCc1ccccc1` (stereo not given): the growth inhibition in test [1] is -6.95%; in test [2] it was -1.75%; in test [3] it was 0.75%; in test [4] it was -8.05%; in test [5] it was 20.9%; in test [6], -42.3%.

On to `Cc1cccc2nc(-c3ccccn3)n(CCc3ccccn3)c12`, for which the growth inhibition in test [1] was -5.2%; in test [2] it was 5.35%; in test [3] it was 1.65%; in test [4], -18.5%; in test [5], -8.2%; in test [6], 17.2%.

For `O=C(NCCCCCCCCCNC(=O)C12CC3CC(CC(C3)C1)C2)C12CC3CC(CC(C3)C1)C2`, the growth inhibition in test [1] is 23.2%; in test [2], 9.2%; in test [3], 21.7%; in test [4], 29.5%; in test [5] it was -1.55%; in test [6] it was 28.4%.

In the case of `CN(C)c1ccc(/C=c2/sc3nc(=O)c(-c4ccccc4NC(=O)C(F)(F)F)nn3c2=O)cc1`, the growth inhibition in test [1] is 3.95%; in test [2] it was 2.65%; in test [3] it was -5.95%; in test [4], -12.1%; in test [5], -20.4%; in test [6], -5.15%.

As for `CN(C)Cc1cc(N=Nc2ccccc2Cl)cc(CN(C)C)c1O`, the growth inhibition in test [1] is -40.5%; in test [2], -19.1%; in test [3], -9.25%; in test [4], -14.3%; in test [5], 12.3%; in test [6] it was -13.4%.

With `CCOC(=O)c1ncn2c1[nH]c(=S)c1ccccc12`, the growth inhibition in test [1] is -14.8%; in test [2], -19.1%; in test [3] it was -11.2%; in test [4], -0.95%; in test [5], -17.9%; in test [6], -2.05%.

`CCCCCCCCCCCCN1CCCN(CCCCCCCCCCCC)CC1`: the growth inhibition in test [1] is 56.7%; in test [2], 99.2% (active); in test [3], 7.45%; in test [4], 96.7% (active); in test [5], 98.7% (active); in test [6], 99.2% (active).

For `Nc1ccc(C(=O)N/N=C/c2ccc(Cl)cc2Cl)cc1`, the growth inhibition in test [1] is 27%; in test [2], -4.05%; in test [3], 11.9%; in test [4], 8%; in test [5], 13.1%; in test [6] it was -5.75%.

In the case of `O=C1C(O)C(c2ccccc2)c2ccccc2N1c1ccccc1` (stereo not given), the growth inhibition in test [1] is 2.2%; in test [2] it was 5.35%; in test [3] it was 1.8%; in test [4], -5.9%; in test [5], -9.75%; in test [6] it was 15.1%.

Regarding `N=C(N)n1ncc(Cl)c(Cl)c1=O`, the growth inhibition is 30.8% in test [1]; 36.2% in test [2]; 33.9% in test [3]; 30.4% in test [4]; 38.9% in test [5]; 41.5% in test [6].

`CCCCOCCOCCOS(=O)(=O)c1ccc(C)cc1`: the growth inhibition in test [1] is 11.1%; in test [2] it was 1.6%; in test [3] it was 12.6%; in test [4], 5%; in test [5], 10.2%; in test [6] it was 13.9%.

Consider `Cn1c(=O)ccc2c1nc1ccccc1[n+]2[O-]`, for which the growth inhibition in test [1] is -6.25%; in test [2] it was 4.65%; in test [3] it was -6.7%; in test [4] it was -30.8%; in test [5], 4.75%; in test [6], -11.8%.

Consider `N#CCC(=O)N1CCCC1`, for which the growth inhibition in test [1] is -23.1%; in test [2], -32.3%; in test [3], -3.8%; in test [4], -8.6%; in test [5], -14.3%; in test [6], -26.2%.

Turning to `CSCCC(NCc1c(O)ccc2c(-c3ccccc3)cc(=O)oc12)C(=O)O` (stereo not given), the growth inhibition in test [1] was -23.3%; in test [2] it was -20.5%; in test [3] it was -30.1%; in test [4], -1.5%; in test [5], -2.95%; in test [6] it was -31.2%.

Turning to `O=c1c2cc([N+](=O)[O-])ccc2sc2ccsc12`, the growth inhibition in test [1] is 1.6%; in test [2], 2.55%; in test [3] it was -4.95%; in test [4], -2.85%; in test [5] it was -10.6%; in test [6], 11.9%.

`Cc1ccc(NC(=O)C2c3ccccc3-c3ccccc32)cc1`: the growth inhibition was 39.4% in test [1]; 16.6% in test [2]; 16.9% in test [3]; -8.35% in test [4]; 10.9% in test [5]; 21.1% in test [6].

Regarding `COc1ccc(C(=C(I)c2ccccc2)c2ccc(OC)cc2)cc1`, the growth inhibition in test [1] was -31.6%; in test [2], -26.4%; in test [3], -11.4%; in test [4], -15.9%; in test [5], -25.4%; in test [6], -18.9%.

For the origin of these results see PubChem BioAssay (NCI).
